# Data: the supplement of paper PMC10681739
# Legend:
# [1] = target: T1, ETS1 (UniProt P14921); test: ETS1 binding intensity (PBM fluorescence), ETS1 alone (arbitrary fluorescence units); higher = stronger binding; conditions: ETS1 concentration 1 nM; RUNX1 concentration 0 nM
# T1 sequence: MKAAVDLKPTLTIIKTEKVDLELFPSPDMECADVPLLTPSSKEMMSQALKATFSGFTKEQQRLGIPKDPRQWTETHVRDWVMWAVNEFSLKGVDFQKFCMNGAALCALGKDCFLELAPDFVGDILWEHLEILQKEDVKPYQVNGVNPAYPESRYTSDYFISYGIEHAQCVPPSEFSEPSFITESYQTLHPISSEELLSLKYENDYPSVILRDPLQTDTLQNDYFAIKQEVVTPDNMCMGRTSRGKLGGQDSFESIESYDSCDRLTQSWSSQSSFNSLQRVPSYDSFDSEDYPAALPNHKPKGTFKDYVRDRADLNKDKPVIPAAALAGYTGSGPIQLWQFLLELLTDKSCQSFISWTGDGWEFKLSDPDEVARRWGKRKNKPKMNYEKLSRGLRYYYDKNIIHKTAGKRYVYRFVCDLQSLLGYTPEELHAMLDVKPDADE
# [2] = target: T1, ETS1; test: ETS1 binding intensity (PBM fluorescence) in presence of RUNX1, normalised to ETS1-only experiment (arbitrary fluorescence units); higher = stronger binding; conditions: ETS1 concentration 1 nM; RUNX1 concentration 25 nM
# [3] = target: T1, ETS1; test: TF binding intensity (PBM fluorescence), negative control probe (arbitrary fluorescence units); higher = stronger binding
# Method: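 gcPBM negative-control 36-bp genomic probes lacking TF binding sites. Each was incubated with recombinant human ETS1 or RUNX1 alone and detected by antibody fluorescence. Values are medians over replicate spots (4 spots for the ETS1-RUNX1 arrays, 3 for the ETS1-ETS1 array). The probes sit in constant array flanks that are not printed.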
Sequence,ETS1 binding intensity [1],ETS1 binding intensity [2],TF binding intensity [3]
GCCTGCGCTCTTTCCGGTAGCCACAGCCTCGTCTAA,1290,1220,–
AGCACGCCGGGAAATGGAGTCTCAGGTGGTTTTTAA,443,364,–
CCCGGTGCACCGGATCCGACCACACCCTGGGTGGGC,525,400,–
AACAGCTTTTGTCCAGGATGTGGCTTCATAGCCTTG,1650,2340,–
CCGTGTCAGTGAGGATGTGGGCTGCCGGGCTGGGCG,491,753,–
GAACATGGTCTCCGCTTCCGCCGCAACCTCGGCCTT,525,744,–
AAAGGGAAGTTGGCGGGAGTTCAAAACCACCGGGGC,347,494,–
TCGGAACGGAAGGGAGGCACGAAACCGCGAGTGGAG,607,1840,–
GTGGCTTCCTGCCATTGACAATTGCGGGATGGCTTT,529,542,–
GCTGTTTCCTGCTGATAAAAACACCCCACAACTTCA,449,510,–
CCCGGACCGTTTCCGTGCTGTGGTCCCGGGTTCTGG,443,412,–
GGAGGAAGAGAGGAAACGGGGGCGGCCGCAGCTTCT,836,1070,–
CGAGCTCGCAAGAGGAAACCGCGGCGCGGAGGCAGC,681,1130,–
CCAACACGGATACAAAAAATATCTCTCTACCACACT,476,531,–
CAGCCCTCTTCCTGCCTGTCTGTGGCTGGTGAGGTT,597,431,–
AGGAGTGAGGAAGTGAGGCTGGCCTTGTGGGTGTGG,644,748,–
TGGAATTGAAAGGAAGCTGGCGCCACCGCAGAGGAC,658,2830,–
TTCTCCACTTCCTTCTTTACCTCACCTACCACATAA,568,544,–
CGCCGGACGTAGTGACGTAGCGCGCAGCCGCAGCGG,442,476,–
GGTGTTAGTAGTCAAGGAAGTGGTCACCCTTGACAG,1010,2150,–
CTGAAGGCTGGGGAGGAAGTGACCGCCCTCATATGC,2120,2330,–
TGGGCACGGGAGGAAGAGGCTGGGTGGTAAACAGGA,467,494,–
ATTGTAAATTTCCTTTAAACGTCCCCACCGCGCTCC,463,480,–
TGAATCATCCTGAGTTACCCGTTCTGTAACCGCCCC,490,517,–
CAGAGGAGGAAGAGGAAGCCACAGCGATAGGGTCAC,522,520,–
TGAAGTTCAGGGGGAAGTGGTTAGAGTCCCTGCGAG,494,674,–
CCTCTCAACAGCATTTCCTGGTGGTCAGATATCTGA,580,587,–

Sequence,ETS1 binding intensity [1],ETS1 binding intensity [2],TF binding intensity [3]
CTTCCTTCCCTTCCTTCTGCTCCCTCCCACAGCCGC,519,436,–
GTACGCTCTTCACTTCCCGTACCCGCGCCCGGCAGG,609,634,–
TGAGCCCCAGCAAGGGGAAGTGGTTAACCCAGGGTC,709,1960,–
CTGCACAGGGAAGTGAGTGTCGAGCTCACCGCACCG,383,690,–
CTAGGGAGAGGATGTGAGTTTGTCTGTGGGGGTGGT,796,828,–
CGCCCTCCGGAAGAGAGGGCGGACCGCGGCCGCGCA,570,636,–
CTGACAGCTTCCGCACAAAGCGCGGTCTATTTCTCC,405,544,–
CTGAGGCGCGCCGGAAGGGCTAGCGGTCCCAGCATA,1280,1430,–
GAGAGCTGAGCGGAAGCTCAGCTGTGGGGCTGGTTG,1740,1990,–
TAACTTGAACTTCCTTTTGACCACCTGTACGGTATA,497,462,–
TGGCTTCCTGTCTGTCCTTCATCAGCCCACAGAGGC,517,529,–
CCAGGCGTTTCCGGGTTCCCGCGGTCCCGTCCCCCA,1340,1330,–
GAACTGAAGAAGGCAGGAAGCCACAGGCTCCTGGGT,1730,2280,–
TGCTTCCGGCGGGCGCTTGCTCCCCGCGGTCCGCAC,657,762,–
CAGTGGCTTCCTCCCCACCTCCTACCACATTCAATG,517,467,–
TGAATATTCTTCCGCACGTACCCACATGGCTCACTT,486,337,–
TCTCTTCTCCCCATCCGCCCGAGACCACAGCCACTC,509,507,–
ACACCACTCAGGAAGACAAAGCCACACCTCACACCG,487,440,–
TCGCATAGCCGGGAAGCGCGGTGGAGGTTGTTGGGG,428,473,–
GGCAGGCAGCAGAGGAAACCACCCCCACCCACTCCC,1420,1640,–
AATTGTCAATGGCAGGAAGCCACCACATGAAGAGAT,1290,1650,–
GTCCCCCGGAACCGTCTCCTCCCCCGCACGCGCCGC,516,433,–
TTCAAAGGAGTCCAAGGAAGTGGTTTAACAGCGATG,843,1400,–
TGAGGCTCAGAGGAAGTGACTGGCCCGCAGGGTCAC,1050,1550,–
AGCTCCAGGAAGAGGGCCTGAAAACCAAACGGGGGA,408,474,–
TGAATGAGTCTTTTTTTGGCCATCTCTTTATGATTA (protein concentration 10 nM),–,–,132
